Assay outcomes as filed in PubChem BioAssay.
HTR5A inv ag – counter-screen for OPRM1-OPRD1 inverse agonists: human HTR5A inverse agonism; inhibition, % at 9.3 µM; HTR5A cell line, luminescence; 340,000 tested, 0.083% active; P47898; AID 504634; in the data active = inhibition mostly above about 23%, no sharp cut-off; inactive = mostly below about 18%;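 also: 0% = cells with DMSO and 100% = no-cell wells with DMSO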
HTR5A ag ctr – counter-screen for OPRM1-OPRD1 agonists: human HTR5A agonism. P47898. HTR5A agonist assay, luminescence, cell-based. activation, % at 9.3 µM. 340,000 tested, 0.61% active. AID 504692; in the data active = activation mostly above about 9.5%, no sharp cut-off; inactive = mostly below about 7.6%;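 also: 0% = cells with vehicle only and 100% = reference agonist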
MOR-DOR ag – agonists of human mu-delta opioid receptor heterodimerization | P35372+P41143 | cells, OPRM1-OPRD1 heterodimerization, luminescence | activation, % at 9.3 µM | 340,000 tested, 0.3% active | AID 504326;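 also: 0% = vehicle-treated cells and 100% = reference agonist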
MOR-DOR inv ag – mu-delta opioid heterodimer inverse agonism; P35372+P41143; cell-based MOR-DOR heterodimer luminescence; inhibition, % at 9.3 µM; 340,000 tested, 0.21% active; in the data active = inhibition above about 22%, passing the limit was not always enough;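 also: 0% = cells with DMSO and 100% = wells without cells with DMSO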
MOR-DOR ag conf – OPRM1-OPRD1 heterodimer agonism, confirmation; activation, % at 9.3 µM; AID 504904; 830 tested, 45% active; shares compounds with MOR-DOR ag; cells, MOR-DOR heterodimerization, luminescence complementation;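 also: 0% = vehicle-treated cells and 100% = reference agonist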
HTR5A ag ctr2 – counter-screen for OPRM1-OPRD1 agonists: human HTR5A agonism; shares compounds with MOR-DOR ag; HTR5A agonist counterscreen, cell luminescence; activation, % at 9.3 µM; 830 tested, 8% active; in the data active = activation above about 17%;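 also: 0% = vehicle-treated cells and 100% = reference agonist response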
Numbers without * were called inactive. Compounds with a hit are over-represented: about 1.1% of the library has one in this group of screens. Rule as the data show it, unless noted: active = activation above about 18%; inactive = the rest.

Results for COC(=O)C1=CO[C@@H](C)[C@@H]2CN(CCc3c[nH]c4ccccc34)CC[C@H]12 ?
HTR5A inv ag: -12.6; HTR5A ag ctr: -8.1; MOR-DOR ag: 91.6*; MOR-DOR inv ag: inactive; MOR-DOR ag conf: 122.8*; HTR5A ag ctr2: 1.0

What do the screens show for `COc1ccc(CNCCc2c[nH]c3ccccc23)c(OC)c1C`?
HTR5A inv ag: -24.6; HTR5A ag ctr: 6.6; MOR-DOR ag: 21.3*; MOR-DOR inv ag: -95.3; MOR-DOR ag conf: 48.2*; HTR5A ag ctr2: 15.1

What do the screens show for `N#CC(CCN1CCOCC1)(c1ccccc1)c1ccccc1`?
HTR5A inv ag: 2.3; HTR5A ag ctr: -0.6; MOR-DOR ag: -4.1; MOR-DOR inv ag: 21.3

What do the screens show for `CC=C(C)C1(CCC)C(=O)NC(=S)NC1=O`?
HTR5A inv ag: 4.8; HTR5A ag ctr: -1.3; MOR-DOR ag: -1.1; MOR-DOR inv ag: 4.6

What do the screens show for `CCC1(c2ccccc2)C(=O)NC(=S)NC1=O`?
HTR5A inv ag: -15.4; HTR5A ag ctr: 4.0; MOR-DOR ag: -5.2; MOR-DOR inv ag: 22.7

What do the screens show for `CC(=O)c1cc(C#N)c(N2CCN(C)CC2)nc1C`?
HTR5A inv ag: 7.8; HTR5A ag ctr: -10.7; MOR-DOR ag: -3.6; MOR-DOR inv ag: 17.8

What do the screens show for `FC(F)(F)c1ccccc1NC1=NCCCS1`?
HTR5A inv ag: 10.7; HTR5A ag ctr: -4.4; MOR-DOR ag: -0.3; MOR-DOR inv ag: 1.4

How did CCC(=O)OC1(c2cccc(C)c2)CC(C)N(C)CC1C (stereo not given) do in these assays?
HTR5A inv ag: 3.0; HTR5A ag ctr: -1.2; MOR-DOR ag: 64.2*; MOR-DOR inv ag: -313.3; MOR-DOR ag conf: 65.8*; HTR5A ag ctr2: -0.1

How did CC12CC[C@H]3[C@@H](CCC4(O)C[C@H](O)CCC34/C=N/NC(=O)c3ccccc3F)C1(O)CCC2C1=CC(=O)OC1 (stereo not given in full) do in these assays?
HTR5A inv ag: 9.2; HTR5A ag ctr: 10.6; MOR-DOR ag: 12.5; MOR-DOR inv ag: -63.8

Results for COc1ccc(-n2c(/C=C/c3ccc(O)cc3)nc3ccccc3c2=O)cc1 ?
HTR5A inv ag: -37.8; HTR5A ag ctr: 10.0*; MOR-DOR ag: 1.0; MOR-DOR inv ag: -4.8

How did COc1ccc(C(CNC(=O)CCc2ccsc2)N(C)C)cc1 (stereo not given) do in these assays?
HTR5A inv ag: 12.8; HTR5A ag ctr: 2.0; MOR-DOR ag: 404.6*; MOR-DOR inv ag: inactive; MOR-DOR ag conf: 55.0*; HTR5A ag ctr2: -3.3

Results for O=c1[nH]c(=S)[nH]c(O)c1N=Nc1ccc(S(=O)(=O)N2CCc3ccccc32)cc1 ?
HTR5A inv ag: -3.5; HTR5A ag ctr: 1.3; MOR-DOR ag: -1.9; MOR-DOR inv ag: 13.2

Results for CC(=O)c1ccc2c(c1)C1C(Cl)C(Sc3ccccc3[N+](=O)[O-])CC1C(c1ccccc1[N+](=O)[O-])N2 (stereo not given) ?
HTR5A inv ag: 2.6; HTR5A ag ctr: 10.8*; MOR-DOR ag: 6.6; MOR-DOR inv ag: -37.2

Results for c1ccc(C2(N3CCCCC3)CCCCC2)cc1 ?
HTR5A inv ag: 17.9; HTR5A ag ctr: -7.7; MOR-DOR ag: 373.9*; MOR-DOR inv ag: inactive; MOR-DOR ag conf: 345.9*; HTR5A ag ctr2: -1.8

Results for NCCc1c[nH]c2ccccc12 ?
HTR5A inv ag: -7.1; HTR5A ag ctr: 49.7*; MOR-DOR ag: 2.3; MOR-DOR inv ag: -11.4

What do the screens show for `CN1CC[C@]23c4c5ccc(O)c4OC2[C@H](O)C=CC3[C@H]1C5` (stereo not given in full)?
HTR5A inv ag: -0.5; HTR5A ag ctr: 0.2; HTR5A ag ctr2: 4.6

What do the screens show for `CC(=O)C1CCC2C3CCC4CC(O)CCC4(C)C3C(=O)CC12C` (stereo not given)?
HTR5A inv ag: 0.5; HTR5A ag ctr: -0.1; MOR-DOR ag: -2.6; MOR-DOR inv ag: 13.2

Results for COC1=CC2C3Cc4ccc(OC)c(O)c4C2(CCN3C)CC1=O (stereo not given) ?
HTR5A inv ag: -20.2; HTR5A ag ctr: 8.2; MOR-DOR ag: -0.7; MOR-DOR inv ag: 3.1

What do the screens show for `CNc1cc(Cl)c2nonc2c1[N+](=O)[O-]`?
HTR5A inv ag: 15.6; HTR5A ag ctr: -5.5; MOR-DOR ag: -5.8; MOR-DOR inv ag: 33.5*

How did Oc1c(Br)c(Br)c(Br)c(Br)c1Br do in these assays?
HTR5A inv ag: -22.2; HTR5A ag ctr: 5.3; MOR-DOR ag: -2.0; MOR-DOR inv ag: 10.9

What do the screens show for `Cc1ccc(O)c(C)c1`?
HTR5A inv ag: 1.1; HTR5A ag ctr: -0.2; MOR-DOR ag: -2.1; MOR-DOR inv ag: 11.1

Results for Cc1ccc(C(=O)Nc2ccc(Cl)cc2C(=O)c2ccccc2)cc1 ?
HTR5A inv ag: -39.0; HTR5A ag ctr: 10.8*; MOR-DOR ag: 7.5; MOR-DOR inv ag: -42.5

What do the screens show for `CCN(CC)c1ccc(/C=N/c2sc3c(c2C#N)C2CCN3CC2)c(O)c1`?
HTR5A inv ag: 11.2; HTR5A ag ctr: -3.4; MOR-DOR ag: -8.2; MOR-DOR inv ag: 41.6*

Results for CC12CCC(=O)C=C1C=CC1C2CCC2(C)C(O)CCC12 (stereo not given) ?
HTR5A inv ag: -9.7; HTR5A ag ctr: 2.7; MOR-DOR ag: -0.3; MOR-DOR inv ag: 1.7

How did CCC(=O)OC1(c2ccccc2)C(C)CN(C)CC1C (stereo not given) do in these assays?
HTR5A inv ag: -3.0; HTR5A ag ctr: -3.3; MOR-DOR ag: 1.9; MOR-DOR inv ag: -9.2

How did COC(=O)C1=C(c2ccc(F)cc2OCc2ccccc2)C[C@@H]2CC[C@H]1N2C(=O)NCCN1CCOCC1 do in these assays?
HTR5A inv ag: 7.1; HTR5A ag ctr: -2.8; MOR-DOR ag: 0.7; MOR-DOR inv ag: -3.8
